Reference: PubChem BioAssay (NCI)
The panel holds about 83,000 compounds, 20% with a hit somewhere; the sample as a whole holds those more often.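 Plates (96-well) were seeded with cells, treated with compound at one concentration, and incubated for 48 hours before percent growth was determined.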 Active and inactive are the calls of the source. The calls were made as follows: active = growth percent below 10; inactive = the rest.

What was measured:
Experiment in all cases: NCI-60 one-dose screen, 48 h (100 = growth as untreated, 0 = no growth, -100 = all killed)
Conditions in all cases: 10 µM unless noted
[1] = test system: MOLT-4 leukemia
[2] = test system: SR leukemia
[3] = test system: RPMI-8226 leukemia
[4] = test system: OVCAR-8 ovarian
[5] = test system: OVCAR-5 ovarian
[6] = test system: OVCAR-4 ovarian
[7] = test system: SK-OV-3 ovarian
[8] = test system: IGROV1 ovarian
[9] = test system: OVCAR-3 ovarian
[10] = test system: HS 578T breast
[11] = test system: NCI/ADR-RES ovarian
[12] = test system: T-47D breast
[13] = test system: BT-549 breast
[14] = test system: MDA-MB-435 melanoma
[15] = test system: SW-620 colon
[16] = test system: MCF7 breast
[17] = test system: HCT-116 colon
[18] = test system: HCC-2998 colon
[19] = test system: KM12 colon

Measured: growth

COc1ccc(NC([Se])=NC23CC4CC(CC(C4)C2)C3)cc1
active: [1] 5.72% | [2] 5.11% | [3] -31.9% | [4] -0.307% | [5] -12.9% | [6] 6.53% | [7] -18.2% | [8] 3.84% | [9] -32.3% | [10] -5.52% | [11] 1.9% | [12] -11.7% | [15] 2.24% | [17] 1.65% | [19] 5.4%
inactive: [13] 11.3% | [14] 20% | [16] 11.4% | [18] 14.6%

O=C1CNC(c2ccccc2)c2cc(Cl)ccc2N1 (stereo not given)
inactive: [1] 93.5% | [2] 88.8% | [3] 109% | [4] 99.7% | [5] 113% | [6] 112% | [7] 98.2% | [8] 100% | [9] 98% | [10] 109% | [11] 100% | [12] 88.4% | [13] 122% | [14] 108% | [15] 97.2% | [16] 97.8% | [17] 97% | [18] 106% | [19] 91.2%

COc1ccc2c(c1)c(-c1nc(-c3c[nH]c4ncccc34)cs1)cn2CCN1CCOCC1
active: [12] -1.96% | [16] 5.06%
inactive: [1] 45.7% | [2] 45.5% | [3] 22.3% | [4] 37.9% | [5] 82.9% | [6] 28% | [7] 67.9% | [8] 27.7% | [9] 59% | [10] 37.5% | [11] 38.7% | [13] 50.6% | [14] 73% | [15] 75.5% | [17] 52.5% | [18] 74.1% | [19] 20.2%

O=C([O][Hg][CH2]C1OCCOC1[CH2][Hg][O]C(=O)c1ccccc1)c1ccccc1 (stereo not given)
inactive: [3] 12.3% | [4] 90% | [5] 112% | [7] 122% | [8] 46.3% | [10] 113% | [11] 28.7% | [13] 75.5% | [14] 93.6% | [18] 108% | [19] 107%
active: [1] -8.85% | [2] 2.54% | [6] -89.2% | [9] -98.2% | [12] -64.1% | [15] -82.4% | [16] -31.7% | [17] -95.2%

CSc1nc(Cl)cc(N2CC2)n1
inactive: [1] 108% | [2] 109% | [3] 73.8% | [4] 101% | [5] 111% | [6] 114% | [7] 115% | [8] 123% | [9] 117% | [10] 110% | [11] 119% | [12] 108% | [13] 111% | [14] 116% | [15] 105% | [16] 105% | [17] 105% | [18] 138% | [19] 111%

c1cc2c(c3c1CCNC3)OCO2
inactive: [1] 100% | [2] 93% | [3] 109% | [4] 107% | [5] 108% | [6] 110% | [7] 92.6% | [8] 99.9% | [9] 118% | [10] 112% | [11] 101% | [12] 90.4% | [13] 97.4% | [14] 106% | [15] 112% | [16] 92.7% | [17] 99% | [18] 102% | [19] 106%

O=[N+]([O-])CC(c1ccccc1Cl)c1c(-c2ccccc2)[nH]c2ccccc12 (stereo not given)
inactive: [1] 30.3% | [2] 18.9% | [3] 45.2% | [4] 40.4% | [5] 69.1% | [6] 66.4% | [7] 44.1% | [8] 33.8% | [10] 41.2% | [11] 25.5% | [12] 22.1% | [13] 37.3% | [15] 25.2% | [16] 21.8% | [17] 20.3% | [18] 71.3% | [19] 26.8%
active: [9] 9.26% | [14] -9.48%

C=C(C)[C@@]12OC3(/C=C/C=C/CCCCC)O[C@@H]1[C@@H]1[C@@H]4O[C@]4(CO)[C@@H](O)[C@]4(O)C(=O)C(C)=C[C@H]4[C@@]1(O3)[C@H](C)[C@H]2OC(=O)c1ccccc1
active: [10] 4% | [18] -3.12% | [19] 9.5%
inactive: [1] 31.2% | [2] 67.2% | [3] 66.4% | [4] 82.6% | [5] 107% | [6] 72.2% | [7] 102% | [8] 52.3% | [9] 61.6% | [11] 69.4% | [12] 81.7% | [13] 83% | [14] 40.5% | [15] 58.9% | [16] 38.7% | [17] 49.7%

COc1cc(/C=C\c2cc(OC)c(OC)c(OC)c2)cc(NS(=O)(=O)c2cccc(Cl)c2)c1OC
active: [1] 9.29% | [9] -36.3% | [11] 7.73% | [14] -20.2% | [16] 7.6% | [17] 2.62% | [19] 5.83%
inactive: [2] 10.6% | [3] 18.1% | [4] 18.2% | [5] 19.5% | [6] 37.4% | [7] 16.9% | [8] 26.3% | [10] 45.4% | [12] 93.1% | [13] 24.1% | [15] 25.4% | [18] 13.9%

COC(=O)[C@@H](C)C[C@H](Cc1ccccc1)NC(=O)c1csc([C@@H](C[C@H](C(C)C)N(C)C(=O)[C@@H](NC(=O)CN(C)C)C2CC2)OC(C)=O)n1
inactive: [1] 16.6% | [3] 34.3% | [4] 20.1% | [5] 56.3% | [6] 54.4% | [7] 42.2% | [8] 28.4% | [10] 32.3% | [11] 54.7% | [12] 72.8% | [15] 35.8% | [16] 17.7% | [18] 16%
active: [2] 3.74% | [9] 1.63% | [13] -21.1% | [14] 0.597% | [17] 3.84% | [19] 7.64%

Fc1cccc(NCOOC2(OOCNc3cccc(F)c3)CCCCC2)c1
inactive: [1] 97.6% | [2] 31.5% | [3] 99.6% | [4] 96.8% | [5] 96.2% | [6] 98.5% | [7] 103% | [8] 40.1% | [9] 99.3% | [10] 104% | [11] 77.8% | [12] 86.8% | [13] 102% | [14] 101% | [15] 104% | [16] 88.8% | [17] 87.3% | [18] 105% | [19] 94.6%

Nc1ccc(OCCNS(=O)(=O)c2cccc(S(=O)(=O)F)c2)c(Cl)c1
inactive: [1] 76.2% | [2] 93.3% | [3] 80.4% | [4] 115% | [5] 102% | [6] 64.1% | [7] 87.1% | [8] 97.3% | [9] 110% | [10] 93.6% | [11] 101% | [12] 102% | [13] 95.9% | [14] 98.2% | [15] 106% | [16] 85.3% | [17] 95.2% | [18] 101% | [19] 101%

O=NN1CCCc2cccc(O)c21
active: [2] 1.91%
inactive: [1] 51.8% | [3] 44.5% | [4] 24% | [5] 115% | [6] 63.7% | [7] 38.8% | [8] 44.4% | [9] 49.6% | [10] 46.3% | [11] 32.5% | [12] 77.2% | [13] 54.2% | [14] 52.1% | [15] 44.1% | [16] 27.2% | [17] 21.7% | [18] 55.7% | [19] 68.4%

Fc1ccc2c(c1)c(-c1nc(-c3c[nH]c4ncccc34)cs1)cn2CCCCN1CCCCC1
active: [1] -67.7% | [2] -60.2% | [3] -49.6% | [4] -82.9% | [5] -68.2% | [6] -23.8% | [7] -72.6% | [8] -60.5% | [9] -84.3% | [10] -28.6% | [11] -64.1% | [12] -68.8% | [14] -87.2% | [15] -73.7% | [16] -75.3% | [17] -97.9% | [18] -19% | [19] -66.9%
inactive: [13] 75.7%

CC(=O)OC[C@]1(C)C=C2C(=O)[C@](C)(O)C3(CC3)C(C)=C2[C@H]1OC(=O)N(C)CCN(C)C(=O)OC(C)(C)C
inactive: [1] 10.5% | [2] 14% | [3] 32.9% | [10] 17.5% | [15] 10.4% | [19] 13%
active: [4] -12% | [5] 3.2% | [6] -2.23% | [7] 1.41% | [8] 1.75% | [9] -8.01% | [11] -2.04% | [12] 8.4% | [13] -32.8% | [14] -47% | [16] 2.67% | [17] 3.86% | [18] 6.65%
